Bioassay records from PubChem.
A selection: hits, their analogues and other compounds. The true share with any hit is near 21%.
Pf growth 96h = inhibits malaria parasite growth, 96 h; 6.9% of 320,000 active; Potency, µM (highest dose often 28.7 µM), without a hit: top-dose activity change, negative = inhibition, actives largely listed as inhibitors; AID 504834; P. falciparum luciferase reporter growth, 96 h; also: potency is read from the fitted curve at half-maximal effect; % is scaled to controls: 0 for no effect and ±100 for the full control effect
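Two-generation exposure (96 h) targets delayed-death phenotype. Reporter parasites carrying integrated firefly luciferase, in red cells at 2% hematocrit and 0.05% parasitemia final, kept at 37 C, 5% CO2; luminescence loss indicates inhibition.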
Pf growth 48h = inhibits P. falciparum growth in the first generation, 48 h; P. falciparum luciferase growth in erythrocytes, 48 h; Potency, µM (doses to about 28.7 µM), for inactives: top-dose activity change, negative = inhibition, actives largely listed as inhibitors; AID 504832; 5.9% of 310,000 active; also: potency is read from the fitted curve at half-maximal effect; % is scaled to controls: 0 for no effect and ±100 for the full control effect
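Cell-based growth assay: transgenic P. falciparum expressing firefly luciferase, cultured in red cells within RPMI 1640 containing 0.5% w/v Albumax, 24 mM bicarbonate and gentamycin. A drop in luciferase activity indicates inhibition.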
Cycloheximide cs = affects cycloheximide protein synthesis inhibition readout, counter-screen; cell reporter, cycloheximide protein synthesis inhibition counterscreen; max response, %; 12% of 300,000 active; AID 2314; in the data active = max response mostly above about 13%, no sharp cut-off; inactive = mostly below about 14%; also: read at 38.3 µM for the half of the compounds with a filed dose; 0% is about no effect
Shiga toxin inh = blocks Shiga toxin action in Vero cells. Vero cells, Shiga toxin protein synthesis inhibition reporter. inhibition, % at 38.7 µM. 9.2% of 290,000 active. AID 2315; in the data active = inhibition mostly above about 28%, no sharp cut-off; inactive = mostly below about 43%; also: 0% is about no effect
Giardia FBPA inh = inhibitors of Giardia lamblia fructose-1,6-bisphosphate aldolase. 0.71% of 290,000 active. purified Giardia FBPA. A8B2U2. Potency, µM (highest dose often 59.6 µM), for inactives: at the top dose activity, negative = inhibition, actives largely listed as inhibitors. AID 2451; also: potency is read from the fitted curve at half-maximal effect; % is scaled to controls: 0 for no effect and ±100 for the full control effect; nearly all actives have a fitted effect of over 55% in size
Target sequence (A8B2U2 whole entry, looked up): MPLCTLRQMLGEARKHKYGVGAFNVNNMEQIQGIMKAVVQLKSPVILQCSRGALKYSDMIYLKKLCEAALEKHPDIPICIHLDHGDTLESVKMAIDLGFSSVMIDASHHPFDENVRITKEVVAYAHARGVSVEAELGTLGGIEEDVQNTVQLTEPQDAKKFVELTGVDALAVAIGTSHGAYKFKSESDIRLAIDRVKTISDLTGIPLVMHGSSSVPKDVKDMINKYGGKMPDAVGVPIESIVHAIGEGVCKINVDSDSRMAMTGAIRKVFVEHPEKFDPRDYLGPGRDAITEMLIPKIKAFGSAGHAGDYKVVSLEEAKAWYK
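40 nM FBPA preincubated 10 min at RT with compound (up to 57.5 uM final), then substrate plus GAPDH/TPI/NAD/arsenate coupling and diaphorase/resazurin added. Fluorescence read after 20 min at RT, 525/598 nm.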
NS1 inh = influenza NS1 inhibition; Potency, µM (highest dose often 46.1 µM), for inactives: at the highest dose activity, positive = more growth; 0.4% of 270,000 active; AID 2326; calls by dose curve; also: potency is read from the fitted curve at half-maximal effect; actives are rising curves; nearly all actives have a fitted effect of over 50% in size
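OD600 was taken as the measure of yeast growth restored by compound in an NS1-expressing S. cerevisiae strain. Cells had been washed out of glucose medium and diluted 1:100 into galactose -URA medium, pH 6.0.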
The depositor's hits bear a star; ? = inconclusive; . = not tested or not shown; [ ] = another dose, or the depositor's remark. Unless noted, calls follow the shape of the dose curve; as a rule, active = well fitted curve in the direction sought with a large enough effect; inconclusive = small, poorly fitted or top-dose-only effect, or another doubt; inactive = no such curve, though single readings can be large; an effect the other way counts as inactive or inconclusive.

SMILES | Pf growth 96h | Pf growth 48h | Cycloheximide cs | Shiga toxin inh | Giardia FBPA inh | NS1 inh
CC(C)C(c1nnnn1C1CCCCC1)N1CCc2ccccc21 (stereo unspecified) | . | 12µM* | -3 | -2 | 0% | 8%
CS(=O)(=O)c1cnc(-c2ccccc2)nc1Oc1ccc(F)cc1 | ? | 13µM* | 1 | 13 | 0% | 6%
CCOc1cc(CNc2ccc3cn[nH]c3c2)ccc1OC | 13µM* | . | 2 | 18 | ? | 26%
CC(NC(=O)/C=C/c1ccco1)c1nc2ccccc2n1Cc1ccccc1F (stereo unspecified) | 10µM* | ? | 27* | 60 | 3% | 11%
Cc1cc2nc([C@H](C)C(=O)c3ccc(Cl)cc3)c(=O)[nH]c2cc1C | . | . | . | . | . | 0%
O=C(NNC(=S)Nc1ccc(F)cc1F)c1ccco1 | -19% | 44% | 33* | 27 | ? | -9%
O=C(Nc1nc2ccccc2n1CCN1CCCCC1)C1CCCCC1 | ? | ? | -4 | -10 | 0% | 3%
CCOc1ccc(/C=N/NC(=O)C(O)c2ccccc2)c(O)c1 (stereo unspecified) | -20% | -15% | 7 | -6 | -11% | 0%
COc1ccc2nc(C)cc(N/N=C/c3ccccc3)c2c1 | 0.15µM* | 0.15µM* | . | . | . | .
O=c1oc(-c2ccccc2)nc2sc3c(c12)CCC3 | 20% | 5% | 70* | 70* | 1% | -1%
O=C(CCn1cnc2ccccc21)N=Nc1c(O)[nH]c2ccccc12 | -12% | -12% | -1 | 13 | -2% | 3%
CCCCn1c(N)c(N(CCOC)C(=O)c2ccc(S(=O)(=O)N3CCCCCC3)cc2)c(=O)[nH]c1=O | -9% | ? | . | . | . | .
Cc1ccc(NC(=O)CSC(N)=O)cc1Cl | ? | 14% | -3 | -8 | -3% | -48%
O=C(CCc1nc2ccccc2c(=O)[nH]1)OCCOc1ccc(Cl)cc1 | -4% | 21% | 25 | -4 | -7% | 4%
Cc1cccc(NS(=O)(=O)c2cccc(C(=O)NCC(c3ccco3)N3CCCCC3)c2)c1 (stereo unspecified) | 15µM* | ? | . | . | . | .
O=C(CNC(=S)NC(=O)c1ccc(F)cc1)c1ccccc1 | 20% | 40% | 6 | 10 | 0% | -2%
O=C(Nc1ccon1)c1ccc(Cl)c(S(=O)(=O)N2CCCCC2)c1 | 9% | ? | 1 | -7 | . | 5%
Cc1cc(C)c2nc(-c3cccc(Cl)c3)c(C)c(C(=O)N3CCOCC3)c2c1 | ? | 12µM* | 11 | -29 | . | -4%
CC(C)CC(=O)Nc1nnc(S(=O)(=O)N2CCCCCC2)s1 | 2% | 3% | -5 | -7 | . | -8%
N#CC(C(=O)c1ccco1)c1ccccn1 (stereo unspecified) | 2% | 60% | 17* | 26 | -7% | -22%
COC(=O)c1ccc(CSc2nc(N)cc(N)n2)cc1 | -5% | 91% | 36* | 53* | -2% | -60%
CSc1nc(SCC(=O)NC(c2ccccc2)c2ccccc2)c2c3c(sc2n1)CN(C)CC3 | 2.9µM* | 7.4µM* | -4 | 12 | -24% | 25%
Cc1csc(N/N=C/c2ccc(O)c([N+](=O)[O-])c2)n1 | ? | . | 5 | 17 | ? | -82%
Cc1ccc(NC(=O)CNC(=O)c2cccc(C)c2)nc1 | 71% | 49% | . | . | . | .
Cc1cccc(-n2c(O)c(C)c(=O)[nH]c2=S)c1 | 6% | ? | 3 | -5 | -5% | 6%
SMILES | Pf growth 96h | Pf growth 48h | Cycloheximide cs | Shiga toxin inh | Giardia FBPA inh | NS1 inh
OC(COc1ccccc1)CN1CCCC1 (stereo unspecified) | -1% | -14% | -8 | -6 | ? | .
CC(=O)C1=C(c2ccccc2)NC(=S)NC1c1ccc(O)c(O)c1 (stereo unspecified) | 13µM* | -4%[5.75 µM] | -2 | -1 | -18% | .
COc1cccc(=O)c2c(C)n(-c3ccc(C(=O)O)cc3)c(C)c12 | 23% | ? | 3 | 7 | ? | 14%
COc1ccc(NC(=S)NC(NC(=O)c2cccc(Cl)c2)C(Cl)(Cl)Cl)c([N+](=O)[O-])c1 (stereo unspecified) | ? | 3.3µM* | -2 | 16 | -3% | 7%
CCN(CC)C(=O)c1ccc(NC(=O)COc2ccc(-c3nn(C)c(=O)c4ccccc34)cc2)cc1 | ? | 13µM* | -4 | -8 | 8% | -13%
CC(=O)Nc1cccc(NC(=O)c2ccc3c(c2)CCN3S(=O)(=O)c2ccccc2)c1 | ? | ? | -1 | -2 | 7% | 6%
O=C(CSc1ncccn1)NCc1ccccc1 | -20% | 36% | 18* | 54 | 2% | 5%
COc1ccc(-c2cc(=Nc3ccccc3)c3cc(C)ccc3o2)cc1 | 65% | 84% | 86* | 97* | 3% | -46%
O=C(OCc1nnc(-c2ccccc2)o1)c1ccccc1 | 36% | 55% | 29* | 90* | 3% | -6%
COC(=O)c1ccc(C2c3[nH]c4ccccc4c3C[C@H]3C(=O)N(C4CCN(Cc5ccccc5)CC4)CC(=O)N23)cc1 (stereo partly specified) | 3.3µM* | 4.7µM* | 3 | -4 | -5% | 6%
CC(=O)c1ccc(NC(=O)Cn2cnc(S(=O)(=O)N3CCc4ccccc43)c2)cc1 | 6% | -18% | 7 | 12 | -9% | 2%
COc1ccc(S(=O)(=O)N2CCOCC2)cc1Br | -12% | 2% | -2 | -12 | 4% | 1%
COc1ccc(N2CCN(C(=O)c3ccc(CS(=O)(=O)c4ccccc4C)o3)CC2)cc1 | 10µM* | 13% | 0 | -5 | 14% | -21%
O=C(Nc1cc(S(=O)(=O)Nc2ccc(Cl)cc2)ccc1N1CCCCC1)c1ccc(F)cc1 | ? | ? | 2 | 7 | -7% | 2%
COC(=O)C1=C(Nc2ccccc2NC(=O)CCCC(=O)O)CSC1 | 20% | 21% | 14* | 29 | -15% | 3%
COc1cccc(C(=O)NC(=O)Nc2cc(C)on2)c1 | ? | 339% | 56* | 71* | 1% | .
O=C(c1ccccn1)N(c1ccccc1)C1(C(=O)NC2CCCCC2)CCCCC1 | 16% | -2% | 3 | -8 | 3% | .
Cc1ccc(C(=O)CC(=O)c2ccc(C(C)(C)C)cc2)cc1 | -17% | -7% | 8 | 6 | 0% | 1%
Cc1c(NS(=O)(=O)c2ccc(N(C)C3CCCCC3)c([N+](=O)[O-])c2)c(=O)n(-c2ccccc2)n1C | 10µM* | ? | -1 | -4 | 2% | 13%
CC(=O)Nc1ccc(S(=O)(=O)N2CCC(C(N)=O)(N3CCCCC3)CC2)cc1 | 20% | 9% | -2 | -7 | 6% | 11%
O=C(Nc1cc([N+](=O)[O-])ccc1C(=O)Nc1cccnc1)c1ccccc1 | ? | ? | -1 | -14 | . | 11%
CC(=O)OCC(=O)[C@@]12OC3(CCCC3)OC1CC1C3CCC4=CC(=O)C=C[C@@]4(C)[C@]3(F)C(O)C[C@]12C (stereo partly specified) | 9.5µM* | 15µM* | . | . | -9% | .
Cc1nc(SC(C)C(=O)NC2CCCCC2C)c2c(C)c(C)sc2n1 (stereo unspecified) | 15µM* | 8% | -3 | 3 | -4% | 5%
